Each structure is given as a SMILES string. “And” between values parts separate entries of the source, which are not always exact repeats. Identical values can stand only once. Records with an inconclusive call do not appear. Some compounds were tested as several samples or in several runs, with calls that do not always agree. Values without a mark were called inactive. The source made the active and inactive calls. Calls follow the shape of the dose curve; as a rule, active = well fitted inhibition curve with a large enough effect; inconclusive = small, poorly fitted or top-dose-only effect; inactive = flat fitted curve, though single readings scatter.

This is an account of results in PubChem BioAssay (NCATS).

Assay [1] is described as follows: Drug repurposing screens with cells derived from glioblastoma tumor samples (AID 1345199). Also: nearly all actives have a fitted effect of over 40% in size. The note with it: GBM patient neurospheres viability, ATP luminescence, 48 h. In outline:
(§1)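 Four patient lines of CD133+ GBM neurospheres were screened at several concentrations; hits were retested in those lines plus three slower-growing GBM lines, using 48-hour treatment and ATP-based viability.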

In another assay the test system is astro (control astrocytes). The assay is described as above. The note with it: viability, ATP luminescence, 48 h; series mostly up to 45.9 µM. A digest of the protocol:
as §1

Setting [2] is: at 45.9 µM (top of the series), tumour line B.
[3] abbreviates: at 45.9 µM (top of the series), tumour line D.
Setting [4] is: at 46 µM (top of the series), tumour line A.
Where [5] appears, read: at 46.1 µM (top of the series), tumour line C.
% is scaled to controls: 0 for no effect and ±100 for the full control effect; potency is read from the fitted curve at half-maximal effect.

On to `CS(=O)(=O)Nc1cc2occ(NC=O)c(=O)c2cc1Oc1ccccc1`, for which the activity, negative = cell killing was -8.06% in assay [1] (setting [2]), -12.9% in assay [1] (setting [3]), -16.3% in assay [1] (setting [4]) and 0.0891% in assay [1] (setting [5]). In the assay on astro, the Potency entry was “inactive”.
Turning to `CCN(CC)c1ccc(N=Nc2ccc(S(=O)(=O)N(C)C)cc2)c(S(=O)(=O)NCC[n+]2ccccc2)c1`, the values for the activity, negative = cell killing in assay [1] (setting [2]), in assay [1] (setting [3]) and in assay [1] (setting [5]) were -13%, -3.67% and -10.2%, respectively. The Potency in assay [1] (tumour line A) is 35.5 µM (active). The Potency result in the assay on astro was “inactive”.
On to `CCCCCCCCCCCCCCCC(=O)OC/C=C(C)/C=C/C=C(C)/C=C/C1=C(C)CCCC1(C)C`, for which the activity, negative = cell killing in assay [1] (setting [2]) was -7.71%; in assay [1] (setting [3]) it was 9.03%; in assay [1] (setting [5]), 0.655%. Besides, the Potency in assay [1] (tumour line A) is 20 µM (active). In addition, the Potency result in the assay with astro was “inactive”.
As for `NCCCC[C@H](NC(=O)[C@@H]1CCCN1C(=O)[C@@H]1CSSC[C@H](N)C(=O)N[C@@H](Cc2ccccc2)C(=O)N[C@@H](Cc2ccccc2)C(=O)N[C@@H](CCC(N)=O)C(=O)N[C@@H](CC(N)=O)C(=O)N1)C(=O)NCC(N)=O`, the activity, negative = cell killing was -4.48% in assay [1] (setting [2]), -4.17% in assay [1] (setting [3]), -29.5% in assay [1] (setting [4]) and -22.2% in assay [1] (setting [5]). Also, the Potency result with astro was “inactive”.
In the case of `CO/N=C(\C(=O)N[C@@H]1C(=O)N2C(C(=O)OCOC(=O)C(C)(C)C)=C(/C=C\c3scnc3C)CS[C@H]12)c1csc(N)n1`, the activity, negative = cell killing in assay [1] (setting [2]) is -2.3%; in assay [1] (setting [3]), -0.209%; in assay [1] (setting [4]), -23.3%; in assay [1] (setting [5]), -3.78%. In addition, the Potency result in the assay on astro was “inactive”.
For `O=C1C(c2[nH]c3ccc(S(=O)(=O)O)cc3c2O)=Nc2ccc(S(=O)(=O)O)cc21`, the activity, negative = cell killing was -3.91% and -0.988% and -8.05% in assay [1] (setting [2]); -5.52% and -3.79% and -6.7% in assay [1] (setting [3]); -11.9% in assay [1] (setting [4]); 2.85% and 2.31% and 15% in assay [1] (setting [5]). The Potency entry in the assay with astro is “inactive”.
With `CC(CN(C)C)CN1c2ccccc2S(=O)(=O)c2ccccc21` (stereo not given), the activity, negative = cell killing in assay [1] (setting [2]) is -1.87%; in assay [1] (setting [3]), -21.7%; in assay [1] (setting [5]) it was 14.3%. The Potency in assay [1] (tumour line A) is 17.8 µM (active). Moreover, the Potency entry with astro was “inactive”.
With `COCC1=C(C(=O)OC(C)OC(=O)OC(C)C)N2C(=O)[C@@H](NC(=O)/C(=N\OC)c3csc(N)n3)[C@H]2SC1` (stereo not given in full), the activity, negative = cell killing in assay [1] (setting [2]) is -23.6% and -15.3%; in assay [1] (setting [3]) it was 14.5% and -3.43%; in assay [1] (setting [4]) it was -24.7%; in assay [1] (setting [5]), 0.117% and 4.67%. Moreover, in the assay with astro, the Potency result was “inactive”.
`CC(C)(S)C(=O)N[C@@H](CS)C(=O)O`: the activity, negative = cell killing is -12.3% and -6.78% in assay [1] (setting [2]); -24.6% and -16.1% in assay [1] (setting [3]); -15.9% and -10.8% in assay [1] (setting [5]). For the same compound, the Potency in assay [1] (tumour line A) was 39.8 µM (active). Moreover, the Potency entry in the assay on astro is “inactive”.
`O=c1[nH]cnc2[nH]cc(CN3CCCCC3)c12`: the activity, negative = cell killing is -5.2% in assay [1] (setting [2]), -0.491% in assay [1] (setting [3]), 2.77% in assay [1] (setting [4]) and -8.31% in assay [1] (setting [5]). Further, the Potency result with astro is “inactive”.
On to `C[C@H](CSC(=O)c1ccccc1)C(=O)N1C[C@@H](Sc2ccccc2)C[C@H]1C(=O)O`, for which the activity, negative = cell killing is -6.07% in assay [1] (setting [2]), 2.27% in assay [1] (setting [3]), -16.6% in assay [1] (setting [4]) and -10.8% in assay [1] (setting [5]). Besides, in the assay on astro, the Potency entry was “inactive”.
For the compound `C[C@@H]1C[C@H]2C3C[C@H](F)C4=CC(=O)C=CC4(C)[C@@]3(F)[C@@H](O)CC2(C)[C@@]1(O)C(=O)COC(=O)C(C)(C)C` (stereo not given in full), the results for the activity, negative = cell killing in assay [1] (setting [2]), in assay [1] (setting [3]) and in assay [1] (setting [5]) were -6.93%, -10.7% and 2.01%, respectively. Moreover, in assay [1] (tumour line A), the Potency is 12.6 µM (active). Also, the Potency result in the assay with astro is “inactive”.
On to `CCCCC(=O)O`, for which the activity, negative = cell killing is -3.62% and -8.26% in assay [1] (setting [2]); 6.9% and -1.28% in assay [1] (setting [3]); -15.7% in assay [1] (setting [4]); -7.54% and 1.54% in assay [1] (setting [5]). The Potency result with astro was “inactive”.
With `CCN1CCCC1CNC(=O)c1cc(S(=O)(=O)CC)ccc1OC` (stereo not given), the activity, negative = cell killing in assay [1] (setting [2]) is -1.25% and -14.5%; in assay [1] (setting [3]), -0.732% and -9.3%; in assay [1] (setting [4]), -20%; in assay [1] (setting [5]), 11.5% and 15.2%. Further, the Potency result with astro was “inactive”.
On to `O=C1O[C@@H]2[C@@H](O)[C@H](O)O[C@@H]2[C@H]1O`, for which the activity, negative = cell killing is -11.2% in assay [1] (setting [2]), -1.84% in assay [1] (setting [3]), -28.6% in assay [1] (setting [4]) and -14% in assay [1] (setting [5]). Also, in the assay on astro, the Potency entry is “inactive”.
In the same order, the values of `CCCCCCCCCCCCCCCCCC(=O)[O][Al]` are -8.38%, -6.36%, -12.4%, -6.43% and “inactive”.
As to `CCOC(=O)[C@H](CCc1ccccc1)N[C@@H](C)C(=O)N1CC2(C[C@H]1C(=O)O)SCCS2`, the activity, negative = cell killing is -13.1% in assay [1] (setting [2]), 3.06% in assay [1] (setting [3]), -27.1% in assay [1] (setting [4]) and 2.21% in assay [1] (setting [5]). Also, the Potency entry in the assay on astro was “inactive”.
`CC(=O)N[C@@H](C=O)[C@H](O)[C@H](O)[C@@H](O)CO`: the activity, negative = cell killing in assay [1] (setting [2]) was -7.64% and 0.13%; in assay [1] (setting [3]), -11.8% and 0.539%; in assay [1] (setting [4]), 1.93%; in assay [1] (setting [5]) it was 6.46% and 10.4%. Further, the Potency entry in the assay with astro is “inactive”.
